PostGolgi yeast = phenotypic screen on post-Golgi transport, primary screen. inhibition, % at 10 µM. 98,000 compounds, 0.9% hits. post-Golgi transport phenotypic cell assay. AID 739, 2007;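 further: yeast cells grown in 1536-well plates; yeast grown about 18 h at 30C before absorbance read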
CYP2C19 inh = blockers of cytochrome P450 2C19 activity – biochemical, luminescence, ADME assay, primary screen. CYP2C19 Supersomes, luciferin-H EGE luminescence, 30 min. inhibition, % at 5 µM. 96,000 compounds, 21% hits. AID 778, 2007;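 active means CYP2C19 inhibition above a set limit at 5 µM in the primary screen, cut at about 50% in these data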
CYP2C19 act = human CYP2C19 activators, primary screen, biochemical, luminescence. Cytochrome P450 2C19 (Homo sapiens), P33261. recombinant CYP2C19, luciferin-H EGE luminescence; stronger effect = higher value; 0 = fully inhibited enzyme, 1 = untreated enzyme. activation factor at 5 µM. 96,000 tested, under 10 active;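 active means activation factor of at least 2 at 5 µM in the primary screen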
CYP2C9 act = human CYP2C9 activators, primary screen, biochemical, luminescence | activation factor at 5 µM | recombinant CYP2C9, luciferin-H conversion; stronger effect = higher value; factor 1 = untreated enzyme, 0 = blocked | 96,000 compounds, 1.4% hits | Cytochrome P450 2C9 (Homo sapiens), P11712;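 active means activation factor of 2 or more for CYP2C9 at a 5 µM dose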
Target sequence (P11712 whole entry, looked up): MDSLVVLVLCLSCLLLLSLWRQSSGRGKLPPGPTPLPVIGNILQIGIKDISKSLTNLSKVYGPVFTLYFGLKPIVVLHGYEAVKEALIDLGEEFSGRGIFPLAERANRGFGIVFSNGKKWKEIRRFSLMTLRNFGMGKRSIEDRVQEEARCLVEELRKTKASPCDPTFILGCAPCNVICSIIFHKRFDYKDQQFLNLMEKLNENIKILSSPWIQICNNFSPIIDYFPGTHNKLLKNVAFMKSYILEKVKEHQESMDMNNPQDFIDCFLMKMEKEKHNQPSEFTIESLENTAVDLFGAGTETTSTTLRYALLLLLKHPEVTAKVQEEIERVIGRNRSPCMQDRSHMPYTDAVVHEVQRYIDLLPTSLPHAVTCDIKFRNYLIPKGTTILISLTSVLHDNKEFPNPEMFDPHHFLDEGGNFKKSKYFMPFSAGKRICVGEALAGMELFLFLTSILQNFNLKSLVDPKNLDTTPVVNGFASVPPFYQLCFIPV
CYP2C9 inhib = blockers of cytochrome P450 2C9 activity – biochemical, luminescence, ADME assay, primary screen; 96,000 compounds, 20% hits; AID 777, 2007; inhibition, % at 5 µM; CYP2C9 Supersomes, luciferin-H conversion;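 active means blocking of liver enzyme CYP2C9 beyond about 50% at 5 µM, limit read from the data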
PostGolgi ctrl = growth inhibition of yeast control strain, primary screen, counter-screen for post-Golgi transport modulator project | efflux-deficient yeast background strain, growth absorbance A615, 16 h | inhibition, % at 10 µM | 98,000 compounds, 5% hits | AID 738, 2007
Hits are given with their value; 0 = inactive; - = no result given. Sampled rows, rich in hits. Any-hit rate of the full collection: about 32%. Unless noted, no stated cut-off is given here; in the data, active means inhibition above about 30%; inactive means the rest.

SMILES	PostGolgi yeast	CYP2C19 inh	CYP2C19 act	CYP2C9 act	CYP2C9 inhib	PostGolgi ctrl
O=C(NCc1ccco1)c1ccc2c(c1)C(=O)N(Cc1ccccc1)C2=O	0	0	0	0	0	44
Cc1ccc(C(=O)CC(C(=O)O)n2cccn2)cc1 (stereo not drawn)	0	0	0	0	0	0
Cc1nnc(NC(=O)CC(CN(C)S(=O)(=O)c2ccccc2)c2ccccc2)s1 (stereo not drawn)	0	70	0	0	0	0
COc1ccccc1-n1c(-c2ccc(NS(C)(=O)=O)cc2)n[nH]c1=S	0	0	0	0	0	0
CC(C)(C)C(=O)CN1CCN(C2c3ccccc3-c3ccccc32)CC1	0	0	0	0	0	0
CN(C)C(=O)N1CCC(C(=O)NCc2ccccc2)CC1	0	0	0	0	0	38
CC1(C)CC(C)(O)P(=O)(c2ccccc2)O1 (stereo not drawn)	0	0	0	0	0	0
CC(C)(C)n1ncc2c(=O)n(CC(=O)Nc3ccc4c(c3)OCCO4)cnc21	0	0	0	0	0	0
C=CCOc1nc(N(C)C)nc(N(C)C)n1	0	0	0	0	0	0
CCN(CC(F)(F)C(F)F)S(=O)(=O)c1ccc(NC(=O)OC)cc1	0	0	0	0	0	0
NC(=O)C1CCN(C(=O)c2cnn(-c3ccccc3)c2NC(=O)c2ccco2)CC1	0	0	0	0	0	0
O=C1c2ccccc2C(=O)N1CCc1ccccn1	0	84	0	0	0	0
CC(=O)c1c(C)nc(-c2ccccc2)nc1NC(=O)C(C)C	0	0	0	0	74	0
CSc1nn(CCc2ccncc2)c(=S)s1	0	97.1	0	0	64.9	0
COC(=O)c1ccc(CSc2nc3ccccc3c(=O)n2-c2ccccc2)o1	0	0	0	0	73.6	0
CCOC(=O)Cc1csc2nc3sc(C)c(C)c3c(=O)n12	0	56	0	0	0	0
CCn1c(CNC(=O)COc2ccc(C(C)C)cc2)nnc1SCC(=O)Nc1ccccc1F	0	53	0	0	71	0
C=CCSc1nc(-c2ccccc2)c(C#N)c(=O)[nH]1	0	0	0	0	0	0
Cc1nnc(C)n1/N=C/c1ccc(-c2ccccc2)cc1	0	0	0	0	0	0
Cc1cc2c(cc1C)NC(c1c(C)n(C)n(-c3ccccc3)c1=O)C1=C(CC(C)(C)CC1=O)N2 (stereo not drawn)	0	0	0	0	0	0
O=c1[nH]c(NCCO)nc2c1C1(CCCC1)Cc1ccccc1-2	0	0	0	0	0	0
O=C(NCCNC(=O)C(c1ccccc1)c1ccccc1)c1ccco1	0	65.5	0	0	51.2	0
Cc1ccc(C(=O)Nc2ccc3c(c2)CCC3)o1	0	78	0	0	0	0
Cc1cc(C)n2c(SCc3ccc(C#N)cc3)nnc2n1	0	0	0	0	0	0
CC(C)(NO)/C(=N\O)c1ccc(Cl)cc1	0	0	0	0	0	0
SMILES	PostGolgi yeast	CYP2C19 inh	CYP2C19 act	CYP2C9 act	CYP2C9 inhib	PostGolgi ctrl
Cc1ccccc1C(=O)Nc1ccc(S(=O)(=O)N2CCN(C)CC2)cc1	0	0	0	0	0	0
COc1ccc(OC)c(NC(=O)C2CCCN2C(=O)OCc2ccccc2)c1 (stereo not drawn)	0	97	0	0	62	0
COc1ccccc1NS(=O)(=O)c1cc(C(=O)NCCN2CCOCC2)ccc1Cl	0	0	0	0	0	0
O=C(CC(=O)c1ccccc1)Nc1ccc2c(c1)OCCO2	0	0	0	0	0	0
COc1cc(CNc2ccccc2SC)ccc1O	0	86.8	0	0	0	0
CCC(Oc1ccccc1)C(=O)Nc1nc2c(s1)C(=O)CC(C)(C)C2 (stereo not drawn)	0	0	0	0	54	0
CCOC(=O)c1c(C)[nH]c(C)c1C(=O)CSc1nnc(-c2ccco2)n1Cc1ccccc1	0	99	0	0	98	0
O=c1c2ccccc2n2nnnc2n1-c1ccccc1	0	0	0	0	0	0
O=C(NCCN1CCOCC1)c1ccc2c(c1)ncn2C1CCCCC1	0	0	0	0	0	0
COc1ccc(-c2n[nH]c(C)c2-c2ccc(Cl)cc2)c(O)c1	0	63	0	0	0	77

Compound activity (PubChem BioAssay)
